Test results as given in PubChem BioAssay (EPA / NIEHS).
Active and inactive are the calls of the source. Rule for the calls: active = hit-call score of the fitted dose curve at least 0.9, where 1 is the maximum; inactive = score below 0.9.

Assay: ATG_TGFb_CIS: Attagene CIS-FACTORIAL HepG2 Assay for human Transforming Growth Factor (TGF) (AID 2282967)
Details: HepG2 Attagene CIS TGFb reporter, mRNA transcription; actives raise or lower the signal
Method in brief: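 Readout: fluorescently labeled reporter cDNA fragments resolved by capillary electrophoresis after RT-PCR. Transfected HepG2 cells dosed for 24 h; endogenous TF activity at TGFB1-linked cis element; gain or loss fitted relative to DMSO.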

SMILES | outcome | AC50
COC(=O)Nc1nc2ccccc2[nH]1 | inactive | 
CC(C)(O)c1cnn2c(-c3ccc(F)c(-c4c(F)cccc4C#N)c3)cnc2n1 | inactive | 
Cc1cccc(N)c1N | inactive | 
O=C(Oc1ccc(Br)cc1)N1CCN2CCC1CC2 | inactive | 
CCCCC(CC)COC(=O)c1ccc(C(=O)OCC(CC)CCCC)c(C(=O)OCC(CC)CCCC)c1 (stereo unspecified) | inactive | 
CC(C)(C)C(O)(CCc1ccc(Cl)cc1)Cn1cncn1 (stereo unspecified) | inactive | 
[Cl-].[Cl-].[Hg+2] | inactive | 
CCC[CH2][Sn]([Cl])([CH2]CCC)[CH2]CCC | inactive | 
CN(C)c1ccc(C(=O)c2ccc(N(C)C)cc2)cc1 | inactive | 
O=C1CCCO1 | inactive | 
CCC12COCN1COC2 | inactive | 
CNC(=O)Oc1cccc2c1OC(C)(C)C2 | inactive | 
OCCOCCO | inactive | 
CCOc1cccc(C2(N3CCN(c4ccccc4)CC3)CCC(C)CC2)c1 (stereo unspecified) | inactive | 
CC(C)N(Cc1ccccc1)C(=O)C(C)(C)C | inactive | 
Nc1ccc(Cc2ccc(N)cc2)cc1 | inactive | 
CN(C)C(=O)Nc1ccc(Cl)cc1 | inactive | 
CCOC(=O)[C@]1(c2ccccc2)Oc2ccccc2[C@@H]1N |  | 15.6 µM (active)
CCCSC(=O)N(CCC)CCC | inactive | 
OCCCl | inactive | 
O=[N+]([O-])C(Br)(CO)CO |  | 23.4 µM (active)
O=Cc1ccco1 | inactive | 
Clc1ccc(C(c2ccc(Cl)cc2)C(Cl)Cl)cc1 | inactive | 
c1ccc2c(c1)-c1cccc3cccc-2c13 | inactive | 
CCCCCOC(=O)c1ccccc1C(=O)OCCCCC | inactive | 
CCCCCCCCn1sccc1=O | inactive | 
Nc1ccc(Cl)cc1N | inactive | 
c1ccc2c(c1)oc1ccccc12 | inactive | 

Assay: ATG_VDRE_CIS: Attagene CIS-FACTORIAL HepG2 Assay for human Vitamin D Receptor Element (VDRE) (AID 2282968)
Details: HepG2 VDRE cis-reporter transcription, actives raise or lower the signal
Method in brief: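 RT-PCR/CE readout of reporter mRNA; HepG2, transient transfection, 24 h dosing; DMSO baseline; bidirectional analysis.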

SMILES | outcome | AC50
COC(=O)Nc1nc2ccccc2[nH]1 | inactive | 
CC(C)(O)c1cnn2c(-c3ccc(F)c(-c4c(F)cccc4C#N)c3)cnc2n1 |  | 0.538 µM (active)
Cc1cccc(N)c1N |  | 106 µM (active)
O=C(Oc1ccc(Br)cc1)N1CCN2CCC1CC2 | inactive | 
CCCCC(CC)COC(=O)c1ccc(C(=O)OCC(CC)CCCC)c(C(=O)OCC(CC)CCCC)c1 (stereo unspecified) | inactive | 
CC(C)(C)C(O)(CCc1ccc(Cl)cc1)Cn1cncn1 (stereo unspecified) | inactive | 
[Cl-].[Cl-].[Hg+2] | inactive | 
CCC[CH2][Sn]([Cl])([CH2]CCC)[CH2]CCC |  | 0.412 µM (active)
CN(C)c1ccc(C(=O)c2ccc(N(C)C)cc2)cc1 | inactive | 
O=C1CCCO1 | inactive | 
CCC12COCN1COC2 | inactive | 
CNC(=O)Oc1cccc2c1OC(C)(C)C2 | inactive | 
OCCOCCO | inactive | 
CCOc1cccc(C2(N3CCN(c4ccccc4)CC3)CCC(C)CC2)c1 (stereo unspecified) | inactive | 
CC(C)N(Cc1ccccc1)C(=O)C(C)(C)C | inactive | 
Nc1ccc(Cc2ccc(N)cc2)cc1 | inactive | 
CN(C)C(=O)Nc1ccc(Cl)cc1 | inactive | 
CCOC(=O)[C@]1(c2ccccc2)Oc2ccccc2[C@@H]1N |  | 15.8 µM (active)
CCCSC(=O)N(CCC)CCC | inactive | 
OCCCl | inactive | 
O=[N+]([O-])C(Br)(CO)CO |  | 127 µM (active)
O=Cc1ccco1 | inactive | 
Clc1ccc(C(c2ccc(Cl)cc2)C(Cl)Cl)cc1 |  | 15.7 µM (active)
c1ccc2c(c1)-c1cccc3cccc-2c13 | inactive | 
CCCCCOC(=O)c1ccccc1C(=O)OCCCCC |  | 89.8 µM (active)
CCCCCCCCn1sccc1=O |  | 16.7 µM (active)
Nc1ccc(Cl)cc1N |  | 27.3 µM (active)
c1ccc2c(c1)oc1ccccc12 | inactive | 
